Most compounds without a hit are left out; they make up all but 19% or so of the library.
IL-1B inflam inh = blocks inflammasome-driven IL-1 beta release | 360,000 tested, 4.7% active | activity change, % at 57.5 µM | AID 743279 | THP-1 LPS/ATP IL-1B secretion, AlphaLISA, 16 h; active compounds read low; in the data active = activity change below about -50%; inconclusive = mostly about -30% to -49%
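Secreted IL-1B measured by AlphaLISA bead assay after 16 h compound exposure of THP-1 cells; compounds (final up to 57.5 uM) added 1 h before LPS (250 ng/mL) and ATP (1.25 mM) stimulation; lower signal means less secretion.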
HT1080-NT tox = kills 2HG-producing HT-1080-NT fibrosarcoma cells | HT-1080-NT fibrosarcoma viability, CellTiter-Glo ATP luminescence, 48 h | Potency, µM (series often up to 46.1 µM), inactives show top-dose activity, negative = less viability, hits mostly cytotoxic | 360,000 tested, 1.6% active | AID 686970;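 note: NT is the 2HG producing partner of a matched IDH1 knockdown line; potency is the fitted concentration of half-maximal effect; 0% = DMSO-treated cells and -100% = media-only wells without cells; nearly all actives have a fitted effect of over 55% in size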
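Read-out is CellTiter-Glo luminescence after 10 minutes at room temperature, following 48 hours' compound treatment of HT-1080-NT cells (750 cells/well, RPMI, 5% FBS, 37 degrees C).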
HT1080 IDH1KD tx = HT-1080 IDH1 knockdown cell toxicity (counter line). Potency, µM (top dose mostly 46.1 µM), without a hit: top-dose activity, negative = toxicity, hits mostly cytotoxic. HT-1080 IDH1 knockdown viability, ATP luminescence, 48 h. 360,000 tested, 2% active. AID 686971;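 note: potency is the fitted concentration of half-maximal effect; 0% = DMSO wells and -100% = cell-free medium wells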
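CellTiter-Glo luminescence after 48 h compound exposure at 37 degrees C of IDH1-knockdown HT-1080 cells in 5% FBS RPMI. %Activity scaled between DMSO wells and cell-free media wells, with curves fitted and assigned curve classes.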
DT40 TDP1 CPT = DT40-hTDP1 cell growth loss with CPT; chicken DT40 Tdp1-/-;hTDP1 cells + 20 nM CPT, ATP luminescence, 48 h; Potency, µM (series often up to 46.2 µM), inactives show top-dose activity change, negative = growth inhibition, most hits filed as inhibitors; 420,000 tested, 12% active; AID 686979; note: potency is the fitted concentration of half-maximal effect; nearly all actives have a fitted effect of over 55% in size
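Chicken DT40 Tdp1-/- cells complemented with human TDP1, 400 cells/well, exposed to compounds plus 20 nM camptothecin for at least 48 h at 37 C; viability read as ATP content by CellTiter-Glo luminescence.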
DT40 TDP1 no CPT = qHTS for Inhibitors of human tyrosyl-DNA phosphodiesterase 1 (TDP1): qHTS in cells in absence of CPT; DT40 Tdp1-/- hTDP1 cells, no CPT, ATP luminescence, 48 h; Potency, µM (titrated, usually from 46.2 µM), inactives show at the highest dose activity change, negative = growth inhibition, usual class: inhibitors; 420,000 tested, 15% active; AID 686978, 2013; note: potency is the fitted concentration of half-maximal effect; nearly all actives have a fitted effect of over 55% in size
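No-CPT arm: Tdp1-/-;hTDP1 DT40 cells (400/well) plus compounds, incubated ≥48 hr at 37 °C. Readout CellTiter-Glo luminescence.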
The depositor's hits bear a star; ! = not active in a repeat. Unless noted, calls come from the whole dose curve; as a rule, active = well fitted curve in the direction sought with a large enough effect; inconclusive = small, poorly fitted or top-dose-only effect, or another doubt; inactive = no such curve, though single readings can be large; an effect the other way counts as inactive or inconclusive. Unless noted, % is set by controls: 0 for no effect and ±100 for the full control effect.

`CCCCOc1ccc(Cl)cc1CSc1nnc(CC)n1N` gave IL-1B inflam inh -18, HT1080-NT tox -5%, HT1080 IDH1KD tx inconclusive, DT40 TDP1 CPT 5% and DT40 TDP1 no CPT -13%.
Cc1cc(C)c(C(=O)c2ccc(C(=O)N(C(C)C)C(C)C)cc2)c(C)c1 was read as IL-1B inflam inh -3, HT1080-NT tox inconclusive, HT1080 IDH1KD tx inconclusive, DT40 TDP1 CPT 16µM* and DT40 TDP1 no CPT 18µM*.
`Cc1ccc(C)c(N2C(=O)c3ccc(C(=O)Nc4ccccn4)cc3C2=O)c1` gave IL-1B inflam inh 17, HT1080-NT tox 3%, HT1080 IDH1KD tx 6%, DT40 TDP1 CPT 1% and DT40 TDP1 no CPT 2%.
For C=CCNS(=O)(=O)c1ccc2nsnc2c1 the results were IL-1B inflam inh 12, HT1080-NT tox 10%, HT1080 IDH1KD tx 0%, DT40 TDP1 CPT -1% and DT40 TDP1 no CPT 9%.
For COc1ccc(Cl)cc1NS(=O)(=O)c1c(C)[nH]c(=O)[nH]c1=O the results were IL-1B inflam inh 4, HT1080-NT tox 6%, HT1080 IDH1KD tx 15%, DT40 TDP1 CPT 0% and DT40 TDP1 no CPT inconclusive.
Screening O=C(CSc1nnc(SCc2ccc(Cl)cc2)s1)N/N=C/c1ccc(Cl)cc1Cl returned IL-1B inflam inh -5, HT1080-NT tox -2%, HT1080 IDH1KD tx -4%, DT40 TDP1 CPT -14% and DT40 TDP1 no CPT -40%.
CC(=O)N1N=C(c2ccc(NS(=O)(=O)c3ccccc3)cc2)CC1c1ccco1 (centres undefined) was read as IL-1B inflam inh 58, HT1080-NT tox 4.6µM*, HT1080 IDH1KD tx 5.2µM*, DT40 TDP1 CPT 2.6µM* and DT40 TDP1 no CPT 2.3µM*.
Nc1c([N+](=O)[O-])cnnc1-c1ccccc1 was read as IL-1B inflam inh 1, HT1080-NT tox -4%, HT1080 IDH1KD tx 6%, DT40 TDP1 CPT 3% and DT40 TDP1 no CPT -7%.
CCOc1ccccc1NC(=O)Cn1c(=O)n(CCC(=O)NCc2ccc3c(c2)OCO3)c(=O)c2ccccc21 was read as DT40 TDP1 CPT inconclusive and DT40 TDP1 no CPT 12µM*.
For COc1ccc(C(=O)N(Cc2ccccc2)Cc2ccc(OC)c(COc3ccc(NC(C)=O)cc3)c2)cc1 the results were HT1080-NT tox 0%, HT1080 IDH1KD tx -3%, DT40 TDP1 CPT inconclusive and DT40 TDP1 no CPT 22µM*.
For O=C(CSc1n[nH]c(-c2ccccn2)n1)Nc1ccc(Cl)cc1 the results were IL-1B inflam inh 52, HT1080-NT tox inconclusive, HT1080 IDH1KD tx inconclusive, DT40 TDP1 CPT 6.5µM* and DT40 TDP1 no CPT 4.6µM*.
`C=CCOc1cccc(/C=N/NC(=O)CN2CCCCC2)c1` gave IL-1B inflam inh 6, HT1080-NT tox 16%, HT1080 IDH1KD tx 9%, DT40 TDP1 CPT -2% and DT40 TDP1 no CPT 8%.
Screening COc1cc(/C=C2/C(=O)ON=C2c2ccccc2)ccc1O returned IL-1B inflam inh -105*, HT1080-NT tox -13%, HT1080 IDH1KD tx -7%, DT40 TDP1 CPT 23µM* and DT40 TDP1 no CPT 18µM*.
O=S(=O)(c1cccc(C(F)(F)F)c1)n1c(/C=C/c2ccccc2)nc2ccccc21 was read as DT40 TDP1 CPT 8.2µM* and DT40 TDP1 no CPT 10µM*.
Screening CCCC(=O)OCC1CN(Cc2ccco2)S(=O)(=O)c2c(F)cccc2O1 (centres undefined) returned IL-1B inflam inh 3, HT1080-NT tox 7%, HT1080 IDH1KD tx 6%, DT40 TDP1 CPT inconclusive and DT40 TDP1 no CPT -19%.
For CC(C)(C)N1C(=O)[C@H]2[C@@H](c3ccc(Br)cc3)N3C(=O)N(c4cccc(Cl)c4)C(=O)[C@@]3(Cc3ccccc3)[C@H]2C1=O the results were IL-1B inflam inh -20, HT1080-NT tox -3%, HT1080 IDH1KD tx 1%, DT40 TDP1 CPT inconclusive and DT40 TDP1 no CPT 21µM*.
`N#CC1=C(C=Nc2ccccc2O)CCC1` gave IL-1B inflam inh -7, HT1080-NT tox 0%, HT1080 IDH1KD tx -10%, DT40 TDP1 CPT 1% and DT40 TDP1 no CPT -10%.

Compound activity deposited in PubChem by National Center for Advancing Translational Sciences (NCATS).
